Measurements: PubChem BioAssay (Tox21)
Records with an inconclusive call do not appear. A number with no mark means an inactive call. Calls of active or inactive are those of the source. The call rests on the fitted dose curve; in most records, active means well fitted curve in the direction sought with a large enough effect in the repeat runs; inconclusive means weak or mixed curves; inactive means no such curve, though single readings can be large; an effect the other way counts as inactive or inconclusive.

Assay: A CellTox Green Cytotoxicity Assay to monitor cytotoxicity in HepG2 cells - 8 hour (AID 1224890); further: nearly all actives have a fitted effect of over 45% in size
Details: CellTox Green fluorescence; series mostly up to 76.8 µM; cytotoxicity increase: at the top concentration
Procedure, shortened: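 HepG2, 600 cells/well premixed w/ CellTox Green; 5 h settle, 37 C/5% CO2; pintool cpd add (DMSO); 37 C, 40 h; fluorescence read at 0, 8, 16, 24, 32, 40 h.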
On the % scale 0 is the no-effect control and ±100 the full control effect.

SMILES | cytotoxicity increase | Potency
O=C(NCc1cccnc1)Nc1ccc([N+](=O)[O-])cc1 | -1.59% | –
CC[C@H]1C[C@H]2[C@@H]3CCC4=CC(=O)CC[C@@H]4[C@H]3CC[C@]2(C)[C@H]1O | 17.9% [at 35.3 µM] | –
O=C(CBr)Nc1ccc(Cl)cc1C(=O)c1ccccc1F | 1.64% [at 35.3 µM] | –
ClCC(Br)CBr (configuration not stated) | 0.212% | –
COc1c(C(C)(C)C)cc([N+](=O)[O-])c(C)c1[N+](=O)[O-] | 0.54% | –
c1ccoc1 | 11.5% | –
CCCC(=O)Cl | 0.0258% | –
Nc1nc(=S)[nH][nH]1 | -8.41% | –
Brc1ccc(Oc2ccccc2)cc1 | – | inactive
O=C1NCN(c2ccccc2)C12CCN(CCCOc1ccc(F)cc1)CC2 | 0.275% [at 35.3 µM] | –
O=[N+]([O-])c1ccc(F)c([N+](=O)[O-])c1 | -0.827% | –
CCOP(=O)(OCC)O/C(=C/Cl)c1ccc(Cl)cc1Cl | 1.69% | –
CCOP(=S)(OCC)SCSCC | 3.19% | –
ClC=C(Cl)Cl | -4.57% | –
COC(N)=O | -21.3% | –
CCC(Cl)CCl (configuration not stated) | -6.55% | –
CCCN(CCCl)c1c([N+](=O)[O-])cc(C(F)(F)F)cc1[N+](=O)[O-] | -12.8% | –
Cn1cc[n+](C)c1 (tested in a mixture with another compound) | -4.47% | –

SMILES | cytotoxicity increase | Potency
C=CC(C)=O | 7.84% | –
O=C(NC(=O)c1c(F)cccc1F)Nc1ccc(OC(F)(F)C(F)OC(F)(F)F)c(Cl)c1 (configuration not stated) | -4.64% [at 35.3 µM] | –
COc1cc(Cl)c(OC)cc1Cl | 6.62% | –
COCCOCCO | -7.84% | –
Clc1ccc(C(OCCN2CCCCC2)c2ccccc2)cc1 (configuration not stated) | 7.02% [at 35.3 µM] | –
CCOP(=S)(Oc1ccc([N+](=O)[O-])cc1)c1ccccc1 (configuration not stated) | -2.64% | –
CC(=O)[C@H]1CC[C@H]2[C@@H]3CC[C@H]4C[C@](C)(O)CC[C@]4(C)[C@H]3CC[C@]12C | -4.74% [at 35.3 µM] | –
CCBr | -1.61% | –
COc1nn(CSP(=S)(OC)OC)c(=O)s1 | -2.53% | –
CN(N=O)c1ccc([N+](=O)[O-])cc1 | -22.7% | –
O=C(O)COc1ccc(Cl)cc1 | -13.9% | –
CN1C(=O)C(O)N=C(c2ccccc2)c2cc(Cl)ccc21 (configuration not stated) | -6.29% | –
CO[C@@H]1[C@H](OC(=O)NC(=O)CCl)CC[C@]2(CO2)[C@H]1[C@@]1(C)O[C@@H]1CC=C(C)C | -1.9% [at 15.8 µM] | –
CCCCNP(N)(N)=S | -10.5% | –
OCCCBr | 3.15% | –
Cl/C=C\C[N+]12CN3CN(CN(C3)C1)C2 | 1.37% | –
CCOP(=S)(OCC)Oc1cc(Cl)c(Br)cc1Cl | -12.4% | –

Assay: qHTS assay to identify small molecule antagonists of the estrogen receptor alpha (ER-alpha) signaling pathway using the BG1 cell line in the presence of 0.1 nM 17-beta-estradiol - cell viability counter screen (AID 1259241); further: nearly all actives have a fitted effect of over 40% in size; further: potency means the concentration at half of the fitted maximal effect
Details: VM7Luc4E2 (BG1) viability, CellTiter-Fluor protease, 22 h, 0.1 nM estradiol agonist added; series mostly up to 92.4 µM; activity change, negative = cytotoxicity: at the top concentration
Procedure, shortened: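 Live-cell protease activity (CellTiter-Fluor fluorescence, 30 min) was read in the same wells after VM7Luc4E2 cells had been exposed to compounds with 0.1 nM 17beta-estradiol for 22 hr at 37C.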

SMILES | activity change, negative = cytotoxicity | Potency
O=C(NCc1cccnc1)Nc1ccc([N+](=O)[O-])cc1 | 2.31% | –
CC[C@H]1C[C@H]2[C@@H]3CCC4=CC(=O)CC[C@@H]4[C@H]3CC[C@]2(C)[C@H]1O | 0.415% [at 42.5 µM] | –
O=C(CBr)Nc1ccc(Cl)cc1C(=O)c1ccccc1F | 1.02% [at 42.5 µM] | –
ClCC(Br)CBr (configuration not stated) | 12.7% | –
COc1c(C(C)(C)C)cc([N+](=O)[O-])c(C)c1[N+](=O)[O-] | 13% | –
c1ccoc1 | 0% | –
CCCC(=O)Cl | 0% | –
Nc1nc(=S)[nH][nH]1 | -1.07% | –
Brc1ccc(Oc2ccccc2)cc1 | – | inactive
O=C1NCN(c2ccccc2)C12CCN(CCCOc1ccc(F)cc1)CC2 | -25.8% [at 42.5 µM] | –
O=[N+]([O-])c1ccc(F)c([N+](=O)[O-])c1 | – | 17.4 µM (active)
CCOP(=O)(OCC)O/C(=C/Cl)c1ccc(Cl)cc1Cl | -1.81% | –
CCOP(=S)(OCC)SCSCC | -7.13% | –
ClC=C(Cl)Cl | 2.21% | –
COC(N)=O | 3.22% | –
CCC(Cl)CCl (configuration not stated) | 11% | –
CCCN(CCCl)c1c([N+](=O)[O-])cc(C(F)(F)F)cc1[N+](=O)[O-] | -2.32% | –
